# DT40 TDP1 CPT: growth inhibition of DT40 Tdp1-/-;hTDP1 cells with camptothecin (screen for TDP1 inhibitors) | chicken DT40 Tdp1-/-;hTDP1 cells + 20 nM CPT, ATP luminescence, 48 h | Potency, µM (doses to about 46.2 µM), without a hit: top-dose activity change, negative = growth inhibition, most hits filed as inhibitors | 12% of 420,000 active | AID 686979; also: potency is read from the fitted curve at half-maximal effect; % is scaled to controls: 0 for no effect and ±100 for the full control effect; nearly all actives have a fitted effect of over 55% in size
#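 Cell growth measured by CellTiter-Glo luminescence after a minimum 48 h, 37 C compound exposure with 20 nM CPT in Tdp1-knockout DT40 cells stably expressing hTDP1, seeded 400/well; qHTS titration format.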
# DRD3 antagonist: antagonists of human D3 dopamine receptor; 2.5% of 360,000 active; max response, negative = inhibition, %; P35462; D3R cells, DiscoveRx beta-arrestin luminescence, antagonist mode; hits give low values; in the data active = max response below about -50%; inconclusive = no clear call, values can overlap the other calls; also: % is scaled to controls: 0 for no effect and ±100 for the full control effect
# Target sequence (P35462 whole entry, looked up): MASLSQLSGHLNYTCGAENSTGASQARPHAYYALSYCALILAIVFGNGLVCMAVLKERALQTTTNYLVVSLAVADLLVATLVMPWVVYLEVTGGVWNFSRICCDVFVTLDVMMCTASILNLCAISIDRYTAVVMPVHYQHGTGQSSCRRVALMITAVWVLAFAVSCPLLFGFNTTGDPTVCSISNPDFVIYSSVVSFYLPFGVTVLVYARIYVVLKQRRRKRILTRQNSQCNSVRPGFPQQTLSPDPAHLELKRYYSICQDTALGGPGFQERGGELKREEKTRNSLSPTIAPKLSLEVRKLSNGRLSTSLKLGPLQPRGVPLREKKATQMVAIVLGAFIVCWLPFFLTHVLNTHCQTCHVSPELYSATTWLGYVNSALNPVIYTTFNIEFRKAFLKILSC
#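 Cells expressing the human receptor were seeded at 1500 cells/well, incubated overnight at 37 degrees C in 5% CO2, then exposed to library compounds with dopamine controls for 90 minutes at 37 degrees C before luminescent detection.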
# DT40 TDP1 no CPT: qHTS for Inhibitors of human tyrosyl-DNA phosphodiesterase 1 (TDP1): qHTS in cells in absence of CPT | DT40 Tdp1-/- hTDP1 cells, no CPT, ATP luminescence, 48 h | Potency, µM (titrated, usually from 46.2 µM), without a hit: at the highest dose activity change, negative = growth inhibition, most hits filed as inhibitors | 15% of 420,000 active; also: potency is read from the fitted curve at half-maximal effect; % is scaled to controls: 0 for no effect and ±100 for the full control effect; nearly all actives have a fitted effect of over 55% in size
#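 Readout: luminescence from CellTiter-Glo after 30 min in the dark at RT. Cells: DT40 Tdp1-/- with stable hTDP1, 400/well. Exposure: compounds alone, ≥48 hr, 37 °C.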
# IL-1B inflam inh: inhibitors of inflammasome signaling (IL-1 beta secretion); THP-1 LPS/ATP IL-1B secretion, AlphaLISA, 16 h; hits give low values; 4.7% of 360,000 active; activity change, % at 57.5 µM; in the data active = activity change below about -50%; inconclusive = mostly about -30% to -49%; also: % is scaled to controls: 0 for no effect and ±100 for the full control effect
#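 THP-1 cells pretreated 1 hr with compounds (up to 57.5 uM final), then stimulated with LPS (250 ng/mL final) plus ATP (1.25 mM final); secreted IL-1B measured by AlphaLISA after 16 hr, decreased signal indicating inhibition.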
# ClpP mod: qHTS Assay for Activators of ClpP | AID 651965, 2013 | 1.9% of 340,000 active | Potency, µM (highest dose often 57.5 µM), for the others: at the top dose activity change, negative = active | purified B. subtilis ClpP, FRET peptide cleavage, 20 min; active = well fitted falling curve with a large enough effect; inconclusive = small, poorly fitted or top-dose-only effect; inactive = no such curve, though single readings can be large or run the other way; also: potency is read from the fitted curve at half-maximal effect; the source files actives as falling curves though it sought activators and does not explain the sign; nearly all actives have a fitted effect of over 65% in size
# Target sequence (P80244 whole entry, looked up): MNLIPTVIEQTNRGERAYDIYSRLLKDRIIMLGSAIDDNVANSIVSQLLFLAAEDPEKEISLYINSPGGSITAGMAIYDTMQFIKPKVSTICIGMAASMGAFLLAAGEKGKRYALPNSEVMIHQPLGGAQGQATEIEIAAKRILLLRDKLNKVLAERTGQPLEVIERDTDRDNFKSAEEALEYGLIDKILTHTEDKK
#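 ClpP 10 microg/mL final, pH 8 Tris/KCl buffer with BSA, glycerol, Tween-20; compound pinned in; FRET-FV substrate; RT 20 min; Ex320/Em430; ΔFRET vs ADEP 5.8 microM, DMSO, no enzyme.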
# DRD3 agonist: D3 dopamine receptor (human) agonism; D3R DiscoveRx beta-arrestin cells, luminescence, 90 min; max activation, %; 0.58% of 410,000 active; AID 652048; in the data active = max activation above about 30%; also: 0% is about no effect
#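 Agonist-mode cell screen: cells plated at 1500/well and incubated overnight at 37 °C, then exposed to library compounds for 90 min at 37 °C. Detection reagent was added for 30–60 min at room temperature, and luminescence was read.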
# Active calls of the source: *; u = inconclusive; x = not tested or not shown. Most compounds without a hit are left out; they make up all but 21% or so of the library. Unless noted, calls follow the shape of the dose curve; as a rule, active = well fitted inhibition curve with a large enough effect; inconclusive = small, poorly fitted or top-dose-only effect; inactive = flat fitted curve, though single readings scatter.
SMILES,DT40 TDP1 CPT,DRD3 antagonist,DT40 TDP1 no CPT,IL-1B inflam inh,ClpP mod,DRD3 agonist
O=[N+]([O-])c1cc([N+](=O)[O-])c2cc(-c3cccnc3)[nH]c2c1,6%,-10,u,61,x,-2
COc1ccccc1/C=C/c1nc2ccccc2[nH]1,u,x,14µM*,x,4%,x
O=C(Cn1c(=O)oc2cc(S(=O)(=O)NCc3ccccc3)ccc21)Nc1cccc(F)c1,u,x,u,x,0%,-1
COC(=S)N/C(=N\S(=O)(=O)c1ccc(Cl)cc1)c1ccccc1,-10%,-5,-1%,-1,-1%,4
CCOC(=O)CNc1ncnc2c1nnn2C,20%,x,-10%,x,0%,-10
Oc1ccc(/C=N/n2c(COc3ccccc3)n[nH]c2=S)c(O)c1,-18%,1,13%,9,-2%,2
O=c1c2sccc2n(Cc2cc(=O)n3cc(Cl)ccc3n2)c(=O)n1-c1ccccc1,1%,x,-12%,x,4%,3
Cc1cccc(NC(=O)C2CCCN2C(=O)NC2CCCCC2)c1 (stereo unspecified),-12%,15,0%,34,2%,-2
CCc1nc2c(OCC(=O)N(C)C)cccn2c1N(C=O)Cc1ccc(OC)cc1,-4%,-6,2%,-8,-5%,8
COC(=O)c1cccc(NC(=O)c2ccc3c(c2)C(=O)N(C(C)(C)C)C3=O)c1,-5%,26,u,-54*,x,5
Cc1ccc(CN(c2ccc(C(=O)NCC3CCCO3)cc2)S(C)(=O)=O)cc1 (stereo unspecified),-5%,1,8%,0,-1%,0
Cc1ccc([C@@H]2CC=C(C(=O)O)[C@H](c3ccc(Cl)cc3)N2S(=O)(=O)c2ccc(C)cc2)cc1,-8%,u,1%,25,1%,-18
COc1ccc(-c2c(C)c3ccc(O)c(CN4CCCC4)c3oc2=O)cc1,u,x,15µM*,x,4%,3
CCCn1c(=O)c2sccc2n2c(CCCC(=O)Nc3ccc(C)c(F)c3)nnc12,u,x,23µM*,x,-3%,-21
O=C(NC1CCS(=O)(=O)C1)/C(=C/c1ccco1)NC(=O)c1ccccc1 (stereo unspecified),-5%,-15,2%,4,x,-2
Cc1ccc(Cl)cc1N1CCN(S(=O)(=O)c2ccc3c(c2)NC(=O)C(C)C(=O)N3)CC1 (stereo unspecified),u,22,u,14,1%,3
COc1ccccc1Oc1coc2c(CN3CCN(C)CC3)c(O)ccc2c1=O,-27%,17,-2%,-4,25µM*,-8
CCOC(=O)[C@@H]1[C@H]2COc3cc(OC)ccc3[C@@H]2N2C(=O)N(c3ccc(Cl)cc3)C(=O)[C@]12C,u,-25,u,-9,-6%,34*
Cc1cccc(-n2c(SCC(=O)Nc3ccc(C)c(C)c3)nc3n[nH]c(C)c3c2=N)c1,10µM*,x,7.3µM*,x,35%,-2
CCOc1ccc(NS(=O)(=O)c2ccc(NC(=S)NC(=O)C(C)C)cc2)cc1,21µM*,-21,u,12,0%,-5
CC(NC(=O)COC(=O)C12CC3CC(CC(Br)(C3)C1)C2)c1ccccc1 (stereo unspecified),-27%,-26,-30%,9,x,-8
Cc1c(Cl)cccc1NC(=S)/C(=C(\[O-])c1ccc(Cl)s1)[n+]1ccccc1,-22%,-20,-23%,-70*,-4%,-6
CCc1ccc(CCC(=O)Nc2ncc(Cc3ccccc3Cl)s2)o1,5.2µM*,1,5.8µM*,-1,2%,13
O=C(CNS(=O)(=O)c1cccc2nsnc12)NCCc1ccccc1,-1%,1,1%,-11,0%,-2
CC(=O)c1c(C)[nH]c(C(=O)OCC(=O)c2c(N)n(CC(C)C)c(=O)n(C)c2=O)c1C,u,31,23µM*,23,-2%,2
SMILES,DT40 TDP1 CPT,DRD3 antagonist,DT40 TDP1 no CPT,IL-1B inflam inh,ClpP mod,DRD3 agonist
Cc1ccc(OCCOCCNC(C)C)c(Br)c1,-27%,-75*,-23%,-58*,0%,-3
Cc1ccc(N(C)S(=O)(=O)c2cccc(C(=O)NCC(c3ccco3)N3CCCC3)c2)cc1 (stereo unspecified),u,-69*,u,u,-2%,-21
N#Cc1ccsc1NC(=O)c1cccc([N+](=O)[O-])c1,-26%,u,u,0,x,-4
Cc1cccc(OCc2nc(CC(=O)Nc3ccc(Cl)cc3)cs2)c1,21µM*,x,u,x,-4%,-3
O=C(NCc1ccco1)c1ccccc1,2%,7,0%,-7,-4%,8
CC(C)c1ccc(NC(=O)Nc2nc(C(N)COCc3ccccc3)cs2)cc1 (stereo unspecified),16µM*,27,15µM*,u,-1%,5
O=C1CSC2(C(=O)N(Cc3ccccc3F)c3ccccc32)N1c1cccc(C(F)(F)F)c1 (stereo unspecified),x,x,x,x,-2%,-16
COc1ccc(C2CC(=O)c3cc(-c4nc(-c5cccc(Cl)c5)cs4)c(=O)[nH]c3C2)cc1 (stereo unspecified),3%,x,0%,x,8%,4
CCC(=O)Oc1c(Sc2ccc(Cl)cc2)c(C)nn1-c1ccccc1,u,x,0.52µM*,x,-4%,-9
CC(NC(=O)CNC(=O)c1sc2ccccc2c1Cl)c1ccc(S(N)(=O)=O)cc1 (stereo unspecified),-2%,4,-17%,-21,-1%,3
COc1ccc(C(CCN2CCN(c3ccccc3)CC2)c2c(O)cc(OC)cc2OC)cc1 (stereo unspecified),16µM*,-112*,21µM*,-7,1%,-65

# Source: PubChem BioAssay (National Center for Advancing Translational Sciences (NCATS))
